Source: PubChem
Rows were chosen to be rich in hits. Some 1.7% of all compounds tested hit in one or more screens of this group.
RecA splice inh: Mtb RecA intein splicing inhibition | P9WHJ3 | cell-free RecA intein splicing, fluorescence | inhibition, % (test concentration not listed) | 0.75% of 290,000 active | AID 2221; in the data active means inhibition above about 30%;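 further: 0% = vehicle wells and 100% = reference inhibitor control wells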
Mtb hypoxia rep: inhibitors of hypoxia-regulated fluorescent reporter in Mycobacterium tuberculosis | 0.1% of 300,000 active | fluorescence inhibition, % (test concentration not listed) | M. tuberculosis hypoxia-regulated fluorescent reporter, fluorescence; in the data active means fluorescence inhibition mostly above about 23%, no sharp cut-off; inactive means mostly below about 17%
CCHF vOTU inh-1: blocks the CCHF virus ovarian tumor domain protease | 0.55% of 370,000 active | CCHFV vOTU protease, Pep-AMC fluorescence | inhibition, % at 11.5 µM; further: 0% = vehicle wells with enzyme and 100% = no enzyme wells
Mtb bLac sens: beta-lactam sensitization of Mtb H37Rv. 0.27% of 330,000 active. M. tuberculosis H37Rv growth with meropenem, percent inhibition. inhibition, % at 25 µM; call rule not given here;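 further: growth measured after seven days incubation then overnight dye step; 0% = bacteria only wells and 100% = bacteria with antibiotic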
PfHsp40 rescue: compounds rescuing yeast from Plasmodium falciparum HSP40 toxicity; S. cerevisiae expressing PfHsp40, growth rescue, ATP luminescence; AID 504582; 0.68% of 340,000 active; growth rescue, % at 12.5 µM; in the data active means growth rescue above about 28%, passing the limit was not always enough;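 further: yeast W303a lacking pdr1 and pdr3 grown in galactose medium; growth measured after three days at 30 °C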
CCHF vOTU inh-2: confirmation of CCHF virus vOTU protease inhibitors; inhibition, % at 11.5 µM; Recombinant CCHFV vOTU, Pep-AMC fluorescence; 17% of 1,900 active; AID 686976; shares compounds with CCHF vOTU inh-1
Numbers without * were called inactive. Unless noted, no stated cut-off is given here; in the data, active means inhibition above about 30%; inactive means the rest.

For COc1cc(CCCN2C(N)=NCC2c2ccccc2)cc(OC)c1OC (stereo unspecified) the results were Mtb hypoxia rep -3.
Screening CCN(C(=O)CSc1nnc(SC(C)C)s1)C1CCS(=O)(=O)C1 (stereo unspecified) returned CCHF vOTU inh-1 37*, Mtb bLac sens -1, PfHsp40 rescue -1 and CCHF vOTU inh-2 -11.
For COc1ccc(C=NN2C(=O)CSC2=S)cc1Br the results were Mtb hypoxia rep 8.
Screening CCc1ccc(/C=c2\s/c(=C\C(=O)C(C)(C)C)[nH]c2=O)cc1 returned RecA splice inh 13, CCHF vOTU inh-1 36*, Mtb bLac sens 100, PfHsp40 rescue 1 and CCHF vOTU inh-2 8.
Screening O=C(Nc1c(-c2ccc3c(c2)OCO3)[nH][nH]c1=O)c1ccccc1 returned CCHF vOTU inh-1 42* and CCHF vOTU inh-2 -6.
N[C@@]1(C(=O)O)CCC(C(=O)O)C1 (stereo partly specified) was read as Mtb hypoxia rep 5.
`CC(C)COc1cccc(-c2cc(C(=O)NN=Cc3ccncc3)c3ccccc3n2)c1` gave Mtb hypoxia rep -6.
For O=c1c2ccccc2c(C=NC2CCN(Cc3ccccc3)CC2)c(O)n1Cc1ccc2c(c1)OCO2 the results were RecA splice inh 5, Mtb hypoxia rep 5, CCHF vOTU inh-1 31*, Mtb bLac sens 74 and CCHF vOTU inh-2 -16.
`COc1cc(C(=O)NN=Cc2ccc(OC(=O)c3ccccc3Cl)cc2)ccc1O` gave Mtb hypoxia rep 5.
`O=C1C2=C(c3ccccc31)[N+](=O)[C@@H]1CCCC[C@@H]1N2[O-]` gave Mtb hypoxia rep 4, CCHF vOTU inh-1 74*, Mtb bLac sens -4, PfHsp40 rescue 1 and CCHF vOTU inh-2 27.
Screening COc1cccc(CNC(=O)CSc2ccc(-c3ccco3)nn2)c1 returned RecA splice inh -7, Mtb hypoxia rep 2, CCHF vOTU inh-1 -13, Mtb bLac sens -7 and PfHsp40 rescue 1.
CN1CCN(S(=O)(=O)c2cccc(C(=O)N(Cc3nnc(-c4ccc(Cl)cc4)o3)C3CC3)c2)CC1 was read as RecA splice inh 0, Mtb hypoxia rep 4, CCHF vOTU inh-1 34*, Mtb bLac sens 5, PfHsp40 rescue 1 and CCHF vOTU inh-2 -13.
`Cc1ccc(NN=C2c3ccccc3-c3ccccc32)cc1` gave RecA splice inh -1, Mtb hypoxia rep -2, CCHF vOTU inh-1 35*, Mtb bLac sens 99, PfHsp40 rescue 0 and CCHF vOTU inh-2 -11.
Screening CCCCC[C@H](C)N1C[C@H](COCc2ccccc2)Oc2cc(N3CC[C@@H](N(C)C)C3)ccc2S1(=O)=O returned CCHF vOTU inh-1 37* and CCHF vOTU inh-2 3.
Cc1cc(SCC(=O)NC2CC2)nc2ccccc12 was read as Mtb hypoxia rep 7, CCHF vOTU inh-1 40*, Mtb bLac sens 3, PfHsp40 rescue 2 and CCHF vOTU inh-2 -1.
For COc1ccc(C(=O)N2CC3(CC(c4ccc(Cl)cc4)=NO3)CC2C(=O)NCC(N)=O)cc1 (stereo unspecified) the results were Mtb hypoxia rep 12.
`COC(=O)[C@@]12CCCN1C(c1ccc(-c3ccc(Cl)c(Cl)c3)c(OC)c1)C1C(=O)N(C)C(=O)C12` (stereo partly specified) gave Mtb hypoxia rep -1.
Screening CC(CCc1oc2ccc(Br)cc2c1-c1ccc(C)o1)=NO returned Mtb hypoxia rep 6.
`O=C1c2cccc3cc([N+](=O)[O-])cc(c23)C(=O)N1N=Cc1ccc(O)cc1O` gave Mtb hypoxia rep 8.
`CC(CCc1ccccc1)=NNC(=O)C(=O)Nc1cccc(Cl)c1` gave Mtb hypoxia rep -3.
For CC(NC(=O)C(C#N)=Cc1ccc(O)c(O)c1)c1ccccc1 (stereo unspecified) the results were Mtb hypoxia rep 9.
Screening N#Cc1c(NC(=O)c2ccc(Br)o2)n(-c2ccccc2)c2nc3ccccc3nc12 returned RecA splice inh -36, Mtb hypoxia rep -9, CCHF vOTU inh-1 30*, Mtb bLac sens 6, PfHsp40 rescue 2 and CCHF vOTU inh-2 -39.
For O=[N+]([O-])c1cccc2ccc(/C=C/c3cccc(Br)c3)nc12 the results were RecA splice inh 9, Mtb hypoxia rep 2, CCHF vOTU inh-1 31*, Mtb bLac sens 0, PfHsp40 rescue -1 and CCHF vOTU inh-2 -12.
`O=C(NCc1ccccc1)C(=O)c1cn(CC(=O)N2CCOCC2)c2ccccc12` gave RecA splice inh 0, Mtb hypoxia rep 8, CCHF vOTU inh-1 35*, Mtb bLac sens -2, PfHsp40 rescue -1 and CCHF vOTU inh-2 -9.
For NC(=S)N/N=C/c1c(O)ccc2ccccc12 the results were RecA splice inh -4, CCHF vOTU inh-1 12, Mtb bLac sens 22 and PfHsp40 rescue -2.
Screening CCC1=Nc2cc(C(=O)NCCCN3CCOCC3)ccc2Sc2ccccc21 returned RecA splice inh -1, Mtb hypoxia rep 18, CCHF vOTU inh-1 -10, Mtb bLac sens -1 and PfHsp40 rescue 0.
O=C(O)CN1C(=O)/C(=C\c2ccccc2OCc2ccc(F)cc2)SC1=S was read as RecA splice inh 8, Mtb hypoxia rep -11, CCHF vOTU inh-1 35*, Mtb bLac sens 0, PfHsp40 rescue 8 and CCHF vOTU inh-2 7.
For NC(=O)C1(N2CCCCC2)CCN(C2CC(=O)NC2=O)CC1 (stereo unspecified) the results were RecA splice inh 0, Mtb hypoxia rep 13, CCHF vOTU inh-1 31*, Mtb bLac sens -5, PfHsp40 rescue -2 and CCHF vOTU inh-2 -6.
For CCCCCCCCN1C(=O)[C@@H](CC(=O)NCc2ccc(OC)c(OC)c2)C[C@@]2(C(=O)OC)C1=C[C@H](C(C)C)O[C@@H]2C1CC1 the results were CCHF vOTU inh-1 38* and CCHF vOTU inh-2 11.
Screening CCCCNC(=S)Nc1ccc([N+](=O)[O-])cc1 returned RecA splice inh 1, Mtb hypoxia rep 1, CCHF vOTU inh-1 -4, Mtb bLac sens 0 and PfHsp40 rescue -2.
`COc1ccc(C=Cc2ccccc2)cc1C1C2C=CCC(C)C2C(=O)N1Cc1ccccc1` (stereo unspecified) gave Mtb hypoxia rep 13.
COc1ccc(-c2nc3ccccc3nc2-c2ccc(OC)cc2)cc1 was read as RecA splice inh 2, Mtb hypoxia rep 13, CCHF vOTU inh-1 -4, Mtb bLac sens 3 and PfHsp40 rescue 2.
CCO/C=C1\C(=O)N(c2ccccc2)C(=O)c2ccccc21 was read as Mtb hypoxia rep 7, Mtb bLac sens 2 and PfHsp40 rescue inconclusive.
